# The list is not random: actives were taken first. Their share in the collection is about 0.67%.
# GC-B act: GC-B (human) receptor activation | P20594 | HEK293-GC-B cells, CNP EC30, cGMP TR-FRET; 0% at EC30 CNP, 100% saturating CNP | activation, % at 10 µM | 0.11% of 370,000 active;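 active = activation at 10 µM reaching about 35% in either raw or pattern-adjusted values, limit read from the data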
# NPR1 activator: GC-A (human) enzyme activation. P16066. HEK293 GC-A cells, cGMP TR-FRET, EC30 ANP; 0% at EC30 ANP, 100% saturating ANP. activation, % at 10 µM. 0.14% of 370,000 active. AID 1671463; in the data active = activation above about 40%
# Rin1-Abl PPI inh: blocks binding of human Rin1 to Abl; TR-FRET Rin1/Abl binding, biochemical; 0.4% of 360,000 active; inhibition, % at 7.35 µM; AID 588664; in the data active = inhibition above about 5%, passing the limit was not always enough
# CaV13 ICDI inh: Primary screen for inhibitors of IQ motif and Ca2+-dependent inactivation inhibitor domain binding in CACNA1D, Förster resonance energy transfer in living cells, … | HEK cells, CFP/YFP FRET ICDI-IQ, plate reader, 10 min; percent FRET-ratio fall versus neutral wells | inhibition, % at 12.3 µM | 0.098% of 340,000 active | AID 743397;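 active = mean replicate inhibition of at least 30% and at least 1% of replicates passing that level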;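 note: 0% = median of the neutral control wells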
# Rin1 Abl conf: Rin1-Abl interaction inhibition confirmation. shares compounds with Rin1-Abl PPI inh. TR-FRET Rin1-Abl binding, purified proteins. inhibition, % at 7.35 µM. 49% of 1,300 active
# GFP quench-1: GFP fluorescence interference artifact; shares compounds with Rin1-Abl PPI inh; inhibitors/quenchers counterscreen; inhibition, % at 6.75 µM; 8.5% of 1,300 active;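 note: ABL1-eGFP fusion protein alone without its partner RIN1-SBP; 0% = protein with vehicle and 100% = wells lacking protein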
# GFP quench dose: GFP fluorescence interference dose response | shares compounds with Rin1-Abl PPI inh | GFP fluorescence interference/quenching counterscreen | IC50, µM | 230 tested, under 10 active; call rule not given here;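 note: ABL1-eGFP fusion protein alone without its RIN1 binding partner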
# GFP quench-2: counter-screen for Rin1-Abl interaction inhibitors: GFP fluorescence quenching | shares compounds with Rin1-Abl PPI inh | GFP fluorescence quenching counterscreen, biochemical | IC50, µM | 25 tested, under 10 active; call rule not given here
# Starred values were filed as active, the others as inactive; . = no result given; + = active, no number. Cut-off read from the data, not from the text of the source, unless noted: active = inhibition above about 6.5%; inactive = the rest.
SMILES,GC-B act,NPR1 activator,Rin1-Abl PPI inh,CaV13 ICDI inh,Rin1 Abl conf,GFP quench-1,others
COc1ccc(C(=O)CSc2nnc(-c3ccccn3)n2-c2ccccc2)cc1,-1,-5,.,.,.,.,
CC1(C)CC(=O)C=C(Nc2ccccc2NC(=O)c2cc(Cl)ccc2F)C1,-2,-3,.,.,.,.,
COc1ccc(/C=N\NC(=O)c2cc(O)c(O)c(O)c2)cc1COc1ccc(C(=O)OCC(C)C)cc1,0,-35,15*,-4,11*,6,
CC1(C(=O)N2CCC(Oc3cccnc3)CC2)CC1,-4,2,.,.,.,.,
CN(C(=O)c1ccc(NC(=O)Cc2ccc(NC(=O)C3CCN(C(=O)CCc4ccccc4)CC3)cc2)cc1)C1CC1,1,4,12*,-5,17*,0,
CCCCNC(=O)Cn1c(=O)c2c(ncn2CCC(C)C)n(Cc2ccccc2)c1=O,9,1,20*,-5,-1,0,
COc1ccc(C)cc1N=Nc1ccc(O)c2ncccc12,2,2,9.0*,-20,11*,7.0*,
Cc1c(C(=O)O)c(O)cc2c1C(=O)c1c(O)c([C@@H]3O[C@H](CO)[C@@H](O)[C@H](O)[C@H]3O)c(O)c(O)c1C2=O,-5,-6,21*,-9,27*,5,
CCOC(=O)C1=C(C)Nc2nnnn2C1c1ccc(OC)c(Br)c1 (stereo not drawn),-3,-5,11*,9,-1,-1,
C#CCOCCOCCOCCNc1nc(N2CCN(C(=O)CCCCCCCCCCNC(=O)Cn3cc(CCCCCN)nn3)CC2)nc(N2CCN(C(=O)CCCCCCCCCCNC(=O)Cn3cc(C[C@@H](C)O)nn3)CC2)n1,.,.,19*,.,12*,2,
COc1ccc(-c2nc3ccccc3c(=O)n2Cc2ccccc2)cc1COc1ccc(NC(C)=O)cc1,0,-4,.,.,.,.,
CCCOc1c(Br)cc(C2C3=C(CCCC3=O)N(CC)C3=C2C(=O)CCC3)cc1OC,4,6,-1,-2,.,.,
NC(CO)C(=O)NNCc1ccc(O)c(O)c1O (stereo not drawn),4,0,37*,-5,29*,6,
C[C@H]1[C@H](NC(=O)c2ccc(C(F)(F)F)cc2)CC[C@@]23CCCN2C(=O)CCC[C@@H]13,-2,-1,.,.,.,.,
CC(=O)CC[C@H]1CC[C@]2(CCCN(C(=O)C(C)(C)C)C2)O1,-3,2,.,.,.,.,
CC(=O)OCCN(CCCn1c(-c2ccncc2)nc2ccccc21)c1nc(CN2CCCCC2)cs1,-11,-8,8.4*,-7,2,0,
COc1ccc(O)c(C(c2c(C)[nH][nH]c2=O)c2c(C)[nH][nH]c2=O)c1,7,2,22*,-5,0,-1,
COc1ccccc1CNc1nc(NCc2ccc(NC(C)=O)cc2)c2sccc2n1,3,1,10*,-9,7.8*,2,
Cc1ccc(C2N(c3ccc(Cl)cc3)C(=O)N3CCCN23)cc1 (stereo not drawn),-11,-8,12*,-20,13*,-1,
CCOC(=O)c1ccc(NC(=O)CSc2nnc(-c3cc(-c4ccccc4)n[nH]3)n2N)cc1,-8,-2,.,.,.,.,
Cc1cc(C(=O)N2CCCC(CCC(=O)N3CCN(c4ccccn4)CC3)C2)c(C)o1 (stereo not drawn),-3,-4,0,1,.,.,
Cc1cccc2c1CCC1CN(Cc3ccccc3)S(=O)(=O)N21 (stereo not drawn),-2,-1,.,.,.,.,
COc1ccccc1C(=O)Nc1ccc(C(=O)N2CCCCC2)cc1,3,3,14*,.,13*,0,
CC1(c2nnc(-c3ccncc3)o2)CC(c2ccc(Cl)cc2)=NO1 (stereo not drawn),3,1,17*,-4,23*,-2,
CCCCn1c(NS(=O)(=O)c2ccccc2)c(S(=O)(=O)c2ccc(C)cc2)c2nc3ccccc3nc21,2,5,22*,-2,11*,-1,
SMILES,GC-B act,NPR1 activator,Rin1-Abl PPI inh,CaV13 ICDI inh,Rin1 Abl conf,GFP quench-1,others
COC(=O)C[C@@H]1CC[C@H]2[C@@H](COc3ccc(NC(=O)c4cc(C)on4)cc3C(=O)N2C)O1,1,3,.,.,.,.,
COc1ccc(CCNC(=O)c2ccc(NC3=NC4CS(=O)(=O)CC4S3)cc2)cc1OC (stereo not drawn),-3,2,18*,-7,22*,-1,GFP quench dose=>68
COc1ccccc1Nc1nn2c(=O)c3ccc(C(=O)N4CCC(C)CC4)cc3nc2s1,20,17,0,-7,.,.,
COc1ccc(SCCCn2c(=O)c3c(ncn3C)n(C)c2=O)cc1,0,-2,7.7*,-6,0,1,
COc1ccc(F)cc1S(=O)(=O)n1nc(C)cc1C,0,6,3,-5,.,.,
CCCCn1c(N)c(N(CCC(C)C)C(=O)C2CCN(C(=O)c3ccccc3C)CC2)c(=O)[nH]c1=O,-1,-1,8.4*,-15,-3,0,
COc1cc(O)c(C(C)=O)c(CC(=O)O)c1,3,4,20*,.,25*,5,GFP quench dose=>67
C#CCOCCOCCOCCNc1nc(N2CCN(C(=O)CCCCCCCCCCNC(=O)[C@@H](CCSC)n3cc(CCO)nn3)CC2)nc(N2CCN(C(=O)CCCCCCCCCCNC(=O)[C@@H]([C@H](C)O)n3cc(C)nn3)CC2)n1,-1,0,7,-13,.,.,
COCCCn1c(SCC(=O)Nc2ccc(C(C)=O)cc2)nc2ccccc2c1=O,4,1,10*,-4,7.4*,1,
COc1ccc(-c2c(Cc3ccccc3)nc(NC(=O)c3ccccc3)n2Cc2ccccc2)cc1,-5,-1,.,.,.,.,
OC[C@@H]1CN(Cc2ccc(-c3ccccc3)cc2)C[C@H](n2cnc3c(Nc4ccccc4)ncnc32)O1,9,-4,2,-5,.,.,
COC(=O)[C@@]12CCCCC3=C1N(CCC3)C(=O)[C@H]2CC(=O)NCc1cccs1,-4,-1,.,.,.,.,
CC1CC(C)CN(CCCNS(=O)(=O)c2cc3c(cc2Br)CCN3C(=O)C2CC2)C1 (stereo not drawn),-6,0,.,.,.,.,
Cc1cc(=O)n(-c2ccc(C(=O)O)cc2)[nH]1,1,2,8.3*,0,0,-1,
Cc1ccccc1OCC(=O)Nc1ccccc1-c1ccccc1,1,-2,7.0*,-3,1,-1,
Cc1ccc(-c2nnc(N3CCN(C(=O)c4ccco4)CC3)c3ccccc23)cc1,8,8,13*,-2,7.9*,1,
O=C(Nc1c[nH]c(=O)[nH]c1=O)c1cccc([N+](=O)[O-])c1,0,-2,2,-5,.,.,
Cc1ccc(NC(=O)CN2C(=O)N/C(=C/c3cccn3-c3ccc(C(=O)O)cc3)C2=O)cc1,-1,-7,9.7*,-6,9.0*,9.9*,
C#CCOCCOCCOCCNc1nc(N2CCN(C(=O)CCCCCCCCCCNC(=O)Cn3cc(C[C@@H](C)O)nn3)CC2)nc(N2CCN(C(=O)CCCCCCCCCCNC(=O)[C@@H](CCSC)n3cc(CCO)nn3)CC2)n1,.,.,17*,.,16*,-1,
CSc1ccccc1OCc1cc(C(=O)N2CCNC(=O)C2)no1,4,12,48*,-8,40*,-1,GFP quench dose=>68;GFP quench-2=>68
COc1ccc(Cn2cc(CN3[C@@H](C)COc4cc(Br)ccc4S3(=O)=O)nn2)cc1,5,1,.,.,.,.,

# Assay outcomes deposited in PubChem BioAssay by several laboratories.
